Results from PubChem BioAssay AID1159580 (chemical genetic matrix, 2015).
The whole screen tested about 5,500 compounds, of which about 2,000 (36%) were called active. Inconclusive results (about 18%) are left out. No stated cut-off is given here; in the data, active means normalized growth mostly below about 0.91 (no sharp cut-off); inconclusive means no clear call, values can overlap the other calls; inactive means mostly above about 0.92. The list shows a part of the results.

Assay: chemical genetic growth profiling, strain panel (AID 1159580);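 further: tested at 20 µM; growth read once vehicle control cultures reached saturation at 30 °C; 1 = growth at the plate median or of vehicle wells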
Conditions: S. cerevisiae deletion strains, growth OD
[1] = locus YAL013W, strain DEP1, stronger effect = lower value
[2] = locus YAL040C, strain CLN3, stronger effect = lower value
[3] = locus YCL061C, strain MRC1 (second series), stronger effect = lower value
[4] = locus YDR363W, strain ESC2, stronger effect = lower value
[5] = locus YER002W, strain NOP16, stronger effect = lower value
[6] = locus YGR078C, strain PAC10, stronger effect = lower value
[7] = locus YMR307W, strain GAS1, stronger effect = lower value
[8] = locus YNL175C, strain NOP13, stronger effect = lower value
[9] = locus YNL197C, strain WHI3, stronger effect = lower value
[10] = locus YNL224C, strain SQS1, stronger effect = lower value
[11] = locus YOR083W, strain WHI5 (second series), stronger effect = lower value
[12] = locus YPL241C, strain CIN2, stronger effect = lower value

Measured: normalized growth

Cc1cccc(/C=C/c2ccccc2)n1
inactive: [1] 1 | [2] 0.984 | [3] 1.01 | [4] 1.04 | [5] 0.975 | [6] 1.01 | [7] 0.995 | locus YNL153C, strain GIM3, stronger effect = lower value 0.93 | [8] 0.963 | [9] 0.986 | [10] 0.989 | [11] 0.923 | [12] 1.02

CC(COc1ccc(/C=C/c2ccccc2)cc1)[N+](C)(C)C (stereo not given)
active: locus YDR150W, strain NUM1, stronger effect = lower value 0.926 | locus YJR075W, strain HOC1, stronger effect = lower value 0.878 | [10] 1.12 [resistant] | [11] 0.816
inactive: [1] 0.942 | [2] 1.02 | [3] 0.982 | [4] 0.914 | [5] 0.989 | [6] 0.99 | locus YMR263W, strain SAP30, stronger effect = lower value 1.01 | [7] 0.994 | locus YNL128W, strain TEP1, stronger effect = lower value 1.03 | [8] 0.999 | [9] 0.996 | [12] 0.98

OC(COc1ccc(F)cc1)(c1ccccc1)c1ccccc1
inactive: locus YAR019C, strain CDC15, stronger effect = lower value 0.955 | locus YBL105C, strain PKC1, stronger effect = lower value 0.953 | locus YBR135W, strain CKS1, stronger effect = lower value 0.965 | locus YBR136W, strain MEC1, stronger effect = lower value 0.968 | locus YBR160W, strain CDC28, stronger effect = lower value 0.951 | locus YDL017W, strain CDC7, stronger effect = lower value 0.955 | locus YDL028C, strain MPS1, stronger effect = lower value 0.977 | locus YDL101C, strain DUN1, stronger effect = lower value 0.939 | locus YDL108W, strain KIN28, stronger effect = lower value 0.982 | locus YDL132W, strain cdc53, stronger effect = lower value 0.955 | locus YDL214C, strain PRR2, stronger effect = lower value 0.964 | locus YDR052C, strain DBF4, stronger effect = lower value 0.965 | locus YDR054C, strain cdc34, stronger effect = lower value 0.949 | locus YDR226W, strain ADK1, stronger effect = lower value 0.955 | locus YDR477W, strain SNF1, stronger effect = lower value 0.985 | locus YER123W, strain YCK3, stronger effect = lower value 0.969 | locus YER133W, strain GLC7, stronger effect = lower value 0.993 | locus YFL009W, strain cdc4, stronger effect = lower value 0.954 | locus YFL029C, strain CAK1, stronger effect = lower value 0.957 | locus YFR003C, strain YPI1, stronger effect = lower value 0.961 | locus YFR019W, strain FAB1, stronger effect = lower value 0.974 | locus YFR028C, strain CDC14, stronger effect = lower value 0.964 | locus YGR040W, strain KSS1, stronger effect = lower value 0.998 | locus YGR052W, strain FMP48, stronger effect = lower value 1.1 | locus YGR092W, strain DBF2, stronger effect = lower value 0.939 | locus YHR030C, strain SLT2, stronger effect = lower value 1.14 | locus YHR079C, strain IRE1, stronger effect = lower value 1.09 | locus YHR082C, strain KSP1, stronger effect = lower value 1.1 | locus YHR205W, strain SCH9, stronger effect = lower value 0.977 | locus YIL147C, strain SLN1, stronger effect = lower value 0.966 | locus YJL095W, strain BCK1, stronger effect = lower value 1.1 | locus YJL128C, strain PBS2, stronger effect = lower value 0.913 | locus YJL157C, strain FAR1, stronger effect = lower value 0.968 | locus YJR016C, strain ILV3, stronger effect = lower value 0.959 | locus YJR066W, strain TOR1 (second series), stronger effect = lower value 1.01 | locus YJR066W, strain TOR1, stronger effect = lower value 1.15 | locus YKL048C, strain ELM1, stronger effect = lower value 0.95 | locus YKL067W, strain YNK1, stronger effect = lower value 0.961 | locus YKL101W, strain HSL1, stronger effect = lower value 0.962 | locus YKL193C, strain SDS22, stronger effect = lower value 0.959 | locus YKL203C, strain TOR2, stronger effect = lower value 1.07 | locus YLR113W, strain HOG1, stronger effect = lower value 0.971 | locus YLR133W, strain CKI1, stronger effect = lower value 0.955 | locus YLR403W, strain SFP1, stronger effect = lower value 0.983 | locus YML070W, strain DAK1, stronger effect = lower value 0.973 | locus YMR001C, strain CDC5, stronger effect = lower value 0.954 | locus YMR205C, strain PFK2 (second series), stronger effect = lower value 0.968 | locus YMR277W, strain FCP1, stronger effect = lower value 0.961 | locus YNL006W, strain LST8, stronger effect = lower value 0.97 | locus YNL020C, strain ARK1, stronger effect = lower value 0.959 | locus YNL161W, strain CBK1, stronger effect = lower value 0.958 | locus YNL183C, strain NPR1, stronger effect = lower value 1.12 | locus YNL207W, strain RIO2, stronger effect = lower value 0.971 | locus YNL222W, strain SSU72, stronger effect = lower value 0.962 | locus YNL307C, strain MCK1 (second series), stronger effect = lower value 0.961 | locus YOL078W, strain AVO1, stronger effect = lower value 0.967 | locus YOL136C, strain PFK27, stronger effect = lower value 0.98 | locus YOR061W, strain CKA2, stronger effect = lower value 0.969 | locus YOR119C, strain RIO1, stronger effect = lower value 1.02 | locus YOR231W, strain MKK1, stronger effect = lower value 1.06 | locus YOR329C, strain SCD5, stronger effect = lower value 0.956 | locus YPL031C, strain PHO85, stronger effect = lower value 0.985 | locus YPL153C, strain RAD53, stronger effect = lower value 1 | locus YPL204W, strain HRR25, stronger effect = lower value 0.991 | locus YPL209C, strain IPL1, stronger effect = lower value 0.956 | locus YPL256C, strain CLN2, stronger effect = lower value 1.02 | locus YPR025C, strain CCL1, stronger effect = lower value 0.954 | locus YPR106W, strain ISR1, stronger effect = lower value 0.954 | locus YPR111W, strain DBF20, stronger effect = lower value 0.949 | strain NNK1, stronger effect = lower value 0.956 | strain TSCII, stronger effect = lower value 0.957
